Screening results deposited in PubChem BioAssay by National Center for Advancing Translational Sciences (NCATS).
IDH1 R132H inh = inhibitors of human mutant IDH1 R132H. O75874. IDH1-R132H enzyme, NADPH consumption, diaphorase/resazurin fluorescence. Potency, µM (titrated, usually from 76.6 µM), inactives show at the top dose activity change, negative = inhibition, most hits filed as inhibitors. actives 0.093% (n = 390,000). AID 602179; note: nearly all actives have a fitted effect of over 65% in size
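IDH1-R132H (0.5 ug/mL) preincubated 30 min with compound, then NADPH (0.016 mM) and alpha-KG (2 mM) added; 80 min at RT, pH 7.5. Remaining NADPH coupled via diaphorase/resazurin to fluorescence (540/590 nm); concentration-response curves normalized to no-enzyme control.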
Eya2 inh = blocks the phosphatase activity of human Eya2; O00167; Potency, µM (series often up to 76.9 µM), without a hit: top-dose activity, negative = inhibition, most hits filed as inhibitors; AID 488837; recombinant Eya2, OMFP fluorescence dephosphorylation (OMFP is methylfluorescein phosphate); actives 0.006% (n = 330,000)
Target sequence (O00167 whole entry, looked up): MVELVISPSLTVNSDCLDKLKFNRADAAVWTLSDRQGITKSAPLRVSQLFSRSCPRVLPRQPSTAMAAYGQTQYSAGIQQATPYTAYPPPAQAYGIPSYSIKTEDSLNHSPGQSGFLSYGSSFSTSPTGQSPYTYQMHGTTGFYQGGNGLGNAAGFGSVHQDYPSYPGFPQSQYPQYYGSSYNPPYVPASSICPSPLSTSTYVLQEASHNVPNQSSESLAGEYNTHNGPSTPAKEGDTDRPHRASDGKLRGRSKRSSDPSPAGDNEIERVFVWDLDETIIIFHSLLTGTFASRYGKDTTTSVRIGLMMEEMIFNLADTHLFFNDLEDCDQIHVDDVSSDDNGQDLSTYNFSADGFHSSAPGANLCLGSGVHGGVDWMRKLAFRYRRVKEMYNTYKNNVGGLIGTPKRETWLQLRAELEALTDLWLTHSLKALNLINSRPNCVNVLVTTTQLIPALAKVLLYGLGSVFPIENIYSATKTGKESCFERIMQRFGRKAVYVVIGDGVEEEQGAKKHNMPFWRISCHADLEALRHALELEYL
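Eya2 (0.2 uM) preincubated 10 min at ambient with compound, then OMFP substrate added at 50 uM; 10 min reaction in 50 mM HEPES pH 7.5, 50 mM NaCl, 5 uM MgCl2, 0.05% BSA, 1 mM DTT. Fluorescence read at Ex 485/Em 525 nm.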
TrxR1 substrate = substrates of rat thioredoxin reductase 1; purified TrxR1 substrate turnover, NADPH consumption readout; Potency, µM (titrated, usually from 114 µM), without a hit: at the highest dose activity change, negative = substrate turnover; actives 0.01% (n = 390,000); AID 588456; note: nearly all actives have a fitted effect of over 50% in size
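Rat TrxR1, dispensed at 90 nM, was prereduced with 400 uM NADPH (final) for 5 min at ~22 deg C, then incubated with compound 15 min before 400 uM selenite. A first-read NADPH fluorescence drop versus no-compound background flagged substrates.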
rTrxR1 inhibitor = rat TrxR1 inhibition | recombinant rTrxR1, NADPH fluorescence consumption, selenite substrate | Potency, µM (highest dose often 114 µM), inactives show at the top dose activity change, negative = inhibition, usual class: inhibitors | actives 1% (n = 390,000) | AID 588453 | O89049; note: nearly all actives have a fitted effect of over 65% in size
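Rat TrxR1 (90 nM in the dispensed reagent) was pre-reduced with 400 uM NADPH for 5 min at room temperature, then incubated with compound for 15 min. After 400 uM selenite was added, NADPH fluorescence (Ex 340/Em 450 nm) was followed for 8 min.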
RGS4 inh = blocks human RGS4-accelerated GTP hydrolysis. Potency, µM (titrated, usually from 114 µM), for the others: top-dose activity change, negative = inhibition, usual class: inhibitors. AID 504845. P49798. actives 0.039% (n = 390,000). Transcreener GDP fluorescence polarization, RGS4-accelerated GTP hydrolysis; note: nearly all actives have a fitted effect of over 75% in size
Target sequence (P49798 whole entry, looked up): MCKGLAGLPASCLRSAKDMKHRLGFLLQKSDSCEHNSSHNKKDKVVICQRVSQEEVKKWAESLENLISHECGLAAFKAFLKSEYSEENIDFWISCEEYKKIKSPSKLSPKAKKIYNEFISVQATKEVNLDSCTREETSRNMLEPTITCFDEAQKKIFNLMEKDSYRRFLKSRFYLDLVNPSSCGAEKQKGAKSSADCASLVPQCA
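MLSMR compounds (23 nl, pin-transferred) preincubated 10 min at room temperature with a 500nM (2x) first reagent, then RGS4 at 900nM (2x) plus Transcreener GDP mix added; fluorescence polarization (620/688 nm) read before and after 90 min at 30 °C.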
* hit, by the source's call; ? = inconclusive; . = no result shown; ! = not active in a repeat; [ ] = dose if it differs, or a comment. Rows were chosen to be rich in hits. Some 1.1% of all compounds tested hit in one or more screens of this group. Calls come from the whole dose curve; as a rule, active = well fitted curve in the direction sought with a large enough effect; inconclusive = small, poorly fitted or top-dose-only effect, or another doubt; inactive = no such curve, though single readings can be large; an effect the other way counts as inactive or inconclusive. % is set by controls: 0 for no effect and ±100 for the full control effect; potency is the fitted concentration of half-maximal effect.

SMILES	IDH1 R132H inh	Eya2 inh	TrxR1 substrate	rTrxR1 inhibitor	RGS4 inh
Brc1ccc(C2Nc3cccc4cccc(c34)N2)cc1	19.6%	.	-9.1%	?	?
CCN(CC)CCCNC(=O)CN1N=C(c2ccccc2)CCC1=O	43.1%	.	-1.5%[57.1 µM]	4.9%[57.1 µM]	11.1%
CCn1c(SCC(=O)N/N=C/C=C/c2ccco2)nnc1-c1ccccc1	5.3%	1.2%	-7.1%	35.5µM*	?
CCOC(=O)C1=C(C)N=c2s/c(=C3/C(=O)Nc4ccccc43)c(=O)n2C1c1ccc(C)cc1 (stereo unspecified)	-5.5%	1.1%	-19.3%	44.7µM*	-2.1%
CCN(CC)c1nc2ccccc2nc1C(C#N)C(=O)NCCCOC (stereo unspecified)	14.8%	-4.4%	15.5%[57.1 µM]	-3.5%	-0.6%
CC(C)C[C@@H](CN1CCCC1CN1C(=S)NC[C@@H]1Cc1ccc(O)cc1)N1C[C@H](Cc2ccc(O)cc2)N(CC2CCCCC2)C1=S (stereo partly specified)	-9.3%	.	-8.9%	-3.3%	-12.5%
Cc1nc(NC(C)c2ccccc2)c2c3c(sc2n1)CCC3 (stereo unspecified)	-2.7%	10.7%	-2.8%	2.2%	-11.1%
CC(Oc1ccc(F)cc1)C(=O)Nc1ccc(N2CCOCC2)cc1N1CCOCC1 (stereo unspecified)	0.0%	-2.8%	4.8%[57.1 µM]	8.7%[57.1 µM]	-6.5%
NNC(=O)Cn1nc(-c2ccccc2)c2ccccc2c1=O	-0.4%	11.1%	3.7%	12.4%	-48.3%
COc1ccc(NC(=O)c2noc3c2CSc2ccccc2-3)cc1Cl	-0.7%	.	3.3%	5.9%	-2.9%
CC(C)(C)c1cc(/C=C(\C#N)C(N)=S)cc(C(C)(C)C)c1O	.	15.9%	?	?	10.6µM*
O=C(O)CCNc1cc(N2CCN(C(=O)c3ccco3)CC2)c2noc3c2c1C(=O)c1ccccc1-3	10.5%	52.4%	-7.7%	35.5µM*	?
O=C(C1CCCO1)N1CCN(C(=S)Nc2cccc(F)c2)CC1 (stereo unspecified)	2.1%	-3.5%	-4.5%	-15.0%	6.6%
CC(C)CN(CCCNC(=O)CN1C(=O)COc2ccc(S(=O)(=O)N3CCCCCC3)cc21)CC(C)C	0.2%	-1.3%	5.0%	56.2µM*!	-6.5%[11.4 µM]
O=C(CCS(=O)(=O)c1ccc(Br)s1)NCc1ccccc1	-3.4%	-28.0%	-2.7%[57.1 µM]	-11.1%[57.1 µM]	-0.9%
Cn1ncc2cc(NC(=S)NC(=O)c3ccccc3)ccc21	1.7%	9.1%	-9.9%	25.1µM*	-18.4%
CCOC(=O)/C(=C/c1ccc(OC(=O)c2ccccc2)cc1)C(C)=O	-14.0%	-18.9%	-0.1%	14.1µM*	?
CCN(CC)C(NC(=O)Cc1ccccc1)C(Cl)(Cl)Cl (stereo unspecified)	15.5%	4.1%	11.5%	7.94µM*	-11.4%
Cc1nc2scc(-c3ccccc3)c2c(=O)n1N=C1C=CC(=O)C=C1	1.3%	1.1%	4.0%[57.1 µM]	3.16µM*	-136.4%
CC(C)N1CC=C2C(C#N)=C(N)C(C#N)(C#N)C(c3ccccc3)C2C1 (stereo unspecified)	?	-10.3%	85.0%	12.2%	-5.5%
CC1CC(C)CN(C(=O)c2ccc(-c3ccc([N+](=O)[O-])cc3)o2)C1 (stereo unspecified)	-1.7%	-18.1%	-1.0%	17.8µM*	?
CCN(Cc1ccc(OC)c(F)c1)C(=O)CCl	6.1%	3.6%	2.8%	25.1µM*	4.2%
COc1ccc(NC(=O)CCN2CCN(S(=O)(=O)c3ccc(C(C)C)cc3)CC2)cc1	-5.8%	0.5%	-11.0%	6.4%	-4.6%
NC(=Nc1ccc(N)cc1)C(N)=Nc1ccc(N)cc1	-14.8%	6.9%	-5.6%	-15.6%	-20.6%
CN1CCN(CCNC(=O)c2ccc3nc(-c4ccc(F)cc4)c(-c4ccc(F)cc4)nc3c2)CC1	2.8%	-28.2%	47.2%	25.2%	5.4%
SMILES	IDH1 R132H inh	Eya2 inh	TrxR1 substrate	rTrxR1 inhibitor	RGS4 inh
CCOC(=O)c1c(C)oc2c1c(C(c1cccnc1)N1CCCCC1)c(O)c1ccccc12 (stereo unspecified)	-1.2%	-10.2%	1.6%	7.08µM*	1.2%
CCS(=O)(=O)c1c([N+](=O)[O-])ncn1C	-1.5%	5.4%	2.9%	0.794µM*	-9.7%
CCN1C(=O)[C@H]2[C@@H](c3ccc(-c4ccc(F)cc4)c(OC)c3)N[C@@](C)(C(=O)OC)[C@H]2C1=O	3.8%	3.2%	1.4%	79.4µM*	-1.3%
CCc1nnc(NC(=O)c2nc(S(=O)(=O)Cc3cccc(C)c3)ncc2Cl)s1	0.3%	-10.3%	-2.5%	39.8µM*	?
CC(NC(=O)Cc1ccc(Br)cc1)c1ccccc1 (stereo unspecified)	12.4%	-5.5%	0.7%	15.3%	7.7%
Cc1oc(-c2ccc(Cl)cc2)nc1CS(=O)CC(=O)NCc1ccccn1 (stereo unspecified)	0.0%	-2.0%	-2.6%	17.8µM*	1.5%
CCOc1cc(/C=C2\C(=O)N(CCc3ccc(OC)c(OC)c3)C(C)=C2C(=O)OC)ccc1O	3.8%	-1.7%	-3.8%	?	?
Oc1c(C(Nc2ccccn2)c2ccccc2)ccc2cccnc12 (stereo unspecified)	.	.	-4.2%	50.1µM*	.
COc1ccc(C)cc1S(=O)(=O)NNc1nc(C)cc(C)n1	8.8%	-1.8%	-1.1%	5.9%	-7.8%
Cc1ccccc1CN1[C@@H](Cc2ccccc2)COCCS1(=O)=O	0.6%	.	4.8%	18.4%	-7.2%
COc1ccc(C2Nc3ccccc3C(=O)N2Cc2ccco2)cc1COc1c(C)cccc1C (stereo unspecified)	.	.	18.0%	20µM*	?
O=C1CC(Nc2ccccc2)C(=O)N1c1ccc(N2CCOCC2)cc1 (stereo unspecified)	5.9%	-8.1%	3.4%	-1.0%	31.8%
Nc1ccc(-c2nnn(Cc3ccccc3F)n2)cc1	-8.9%	5.0%	-4.8%	8.0%[57.1 µM]	4.0%
COc1ccc(C(=O)CCN2CCN(c3ccc(OC)cc3)CC2)cc1	3.0%	-8.3%	-4.6%[57.1 µM]	2.82µM*	-31.5%
O=C(N/N=C/C=C/c1ccco1)c1cccnc1	8.4%	-15.9%	-11.5%	5.62µM*	-40.8%
CC1CC(C)CN(C(=S)Nc2ccc(SC(F)F)cc2)C1 (stereo unspecified)	6.1%	-6.8%	-15.8%	-17.7%	-4.3%
CCOC(=O)C1Nc2ccc(C(=O)O)cc2C2C=CCC12 (stereo unspecified)	6.3%	-10.8%	-0.6%	11.2µM*	-92.8%[56.9 µM]
Clc1ccc(OCCn2c(-c3ccco3)nc3ccccc32)cc1	4.7%	-20.5%	10.5%	?	-38.3%
C=C1CC(Cn2cc(Br)c(=O)[nH]c2=O)(c2ccc(-c3ccccc3)cc2)OC1=O (stereo unspecified)	?	.	-1.1%	7.08µM*	?
COc1cc(C2c3c(-c4ccccc4O)n[nH]c3C(=O)N2Cc2ccncc2)cc(OC)c1OC (stereo unspecified)	-13.8%	.	-4.6%	14.8%	17.1%
CC(=O)CCS(=O)(=O)c1ccc(Oc2ccc(S(=O)(=O)CCC(C)=O)cc2)cc1	9.0%	4.2%	-2.3%	50.1µM*	33.5%
COc1cc(C(C2C(=O)CC(C)(C)CC2=O)C2C(=O)CC(C)(C)CC2=O)cc(OC)c1OC	6.3%	-3.0%	9.7%[57.1 µM]	?	?
COc1ccc(C(=O)/C=C/C(=O)N(CC(=O)NC2CCCCC2)Cc2ccccc2)c(O)c1	8.2%	0.1%	7.5%	3.16µM*	?
CC(C)C[C@H]1CN([C@@H](Cc2ccc(O)cc2)CN2CCC[C@@H]2CN2C(=O)C(=O)NC[C@@H]2Cc2ccccc2)C(=O)C(=O)N1CC1CCCCCC1	?	.	0.3%	5.8%	7.2%
